Laboratory results published in PubChem BioAssay (NCATS).
Records with an inconclusive call do not appear. Where a call stands in place of a potency, no number is given. Activity calls are given as the source filed them. Calls come from the whole dose curve; as a rule, active = well fitted inhibition curve with a large enough effect; inconclusive = small, poorly fitted or top-dose-only effect; inactive = flat fitted curve, though single readings scatter.

Test system: CP238
Test: qHTS profiling for inhibitors of Plasmodium falciparum proliferation (AID 504749); note: nearly all actives have a fitted effect of over 60% in size
Settings: P. falciparum in erythrocytes, SYBR Green DNA, 72 h; series mostly up to 28.7 µM
In short: (§1)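 Infected RBCs, 0.3% parasitemia/2.5% Hct final; cpd 72 h, 37 C, 5% CO2; lysis buffer with saponin/triton/SYBR Green I, o/n RT dark; FI 485/535; norm. to artemisinin (0.29 uM) and DMSO.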
Potency is the fitted concentration of half-maximal effect.

| Structure (SMILES) | Potency |
| --- | --- |
| CC(=O)N/N=C/c1ccc([N+](=O)[O-])o1 | inactive |
| CCCCCCCCCCCCCCCCOP(=O)([O-])OCC[N+](C)(C)C | inactive |
| O=C1OC(c2ccc(O)cc2)(c2ccc(O)cc2)c2ccccc21 | inactive |
| Oc1ccc(Cl)cc1Sc1cc(Cl)ccc1O | inactive |
| CN(C(=O)CN(CCO)CC(=O)N(C)C(C)(C)Cc1ccccc1)C(C)(C)Cc1ccccc1 | inactive |
| O=C(N/N=C/c1ccccc1O)c1ccncc1 | 8.91 µM (active) |
| c1ccc(OCc2ccc(CCCN3CCOCC3)cc2)cc1 | inactive |
| N[C@H](Cc1c[nH]c2ccccc12)C(=O)O | inactive |
| CCCCCCCCCCOCC(O)CN (centres undefined) | inactive |
| CCN1CCCC1=O | inactive |
| Cc1cccc(C)c1NC(=O)CN1CCN(CCCC(c2ccc(F)cc2)c2ccc(F)cc2)CC1 | inactive |
| Cc1ccc(C(=O)C(C)CN2CCCCC2)cc1 (centres undefined) | inactive |
| CCN1CCC[C@H]1CNC(=O)c1c(OC)ccc(Br)c1OC | inactive |
| Cc1ccc(O)c2ncccc12 | inactive |

Test system: CP247
Test: as above
Settings: P. falciparum in erythrocytes, SYBR Green DNA, 72 h; series mostly up to 28.7 µM
In short: as §1

| Structure (SMILES) | Potency |
| --- | --- |
| CCCCCCCCCCCCCCCCOP(=O)([O-])OCC[N+](C)(C)C | inactive |
| O=C1OC(c2ccc(O)cc2)(c2ccc(O)cc2)c2ccccc21 | inactive |
| Oc1ccc(Cl)cc1Sc1cc(Cl)ccc1O | inactive |
| CN(C(=O)CN(CCO)CC(=O)N(C)C(C)(C)Cc1ccccc1)C(C)(C)Cc1ccccc1 | inactive |
| O=C(N/N=C/c1ccccc1O)c1ccncc1 | 8.91 µM (active) |
| c1ccc(OCc2ccc(CCCN3CCOCC3)cc2)cc1 | inactive |
| C=C(CC)C(=O)c1ccc(OCC(=O)O)c(Cl)c1Cl | 10 µM (active) |
| N[C@H](Cc1c[nH]c2ccccc12)C(=O)O | inactive |
| c1ccc(-c2ccc(C(c3ccccc3)n3ccnc3)cc2)cc1 (centres undefined) | 7.94 µM (active) |
| CCOC(=O)COc1ccc2c(C)c(CCN(CC)CC)c(=O)oc2c1Cl | inactive |
| CCCCCCCCCCOCC(O)CN (centres undefined) | inactive |
| CCN1CCCC1=O | inactive |
| C[C@@H]1CN(CCCn2c3ccccc3c3ccccc32)C[C@H](C)N1 | 4.47 µM (active) |
| Cc1cccc(C)c1NC(=O)CN1CCN(CCCC(c2ccc(F)cc2)c2ccc(F)cc2)CC1 | inactive |
| CCN(CC)CCOc1ccc(C(O)(Cc2ccc(Cl)cc2)c2ccc(C)cc2)cc1 (centres undefined) | 10 µM (active) |
| Cc1ccc(C(=O)C(C)CN2CCCCC2)cc1 (centres undefined) | inactive |
| CCCCCCCCCCCCCCNCCO | 10 µM (active) |
| Cc1ccc(O)c2ncccc12 | inactive |

Test system: CP250
Test: as above
Settings: P. falciparum in erythrocytes, SYBR Green DNA, 72 h; series mostly up to 28.7 µM
In short: as §1

| Structure (SMILES) | Potency |
| --- | --- |
| CCCCCCCCCCCCCCCCOP(=O)([O-])OCC[N+](C)(C)C | inactive |
| O=C1OC(c2ccc(O)cc2)(c2ccc(O)cc2)c2ccccc21 | inactive |
| Oc1ccc(Cl)cc1Sc1cc(Cl)ccc1O | inactive |
| CN(C(=O)CN(CCO)CC(=O)N(C)C(C)(C)Cc1ccccc1)C(C)(C)Cc1ccccc1 | inactive |
| O=C(N/N=C/c1ccccc1O)c1ccncc1 | 10 µM (active) |
| c1ccc(CNCCNCc2ccccc2)cc1 | inactive |
| c1ccc(OCc2ccc(CCCN3CCOCC3)cc2)cc1 | inactive |
| C=C(CC)C(=O)c1ccc(OCC(=O)O)c(Cl)c1Cl | 12.6 µM (active) |
| N[C@H](Cc1c[nH]c2ccccc12)C(=O)O | inactive |
| CC(C)NC[C@@H](O)COc1cccc2ccccc12 | inactive |
| CN(C)C(=S)SC(=S)N(C)C | 11.2 µM (active) |
| CCOC(=O)COc1ccc2c(C)c(CCN(CC)CC)c(=O)oc2c1Cl | inactive |
| OC(CCN1CCCCC1)(c1ccccc1)c1ccccc1 | inactive |
| CCCCCCCCCCOCC(O)CN (centres undefined) | inactive |
| CCN1CCCC1=O | inactive |
| Cc1cccc(C)c1NC(=O)CN1CCN(CCCC(c2ccc(F)cc2)c2ccc(F)cc2)CC1 | inactive |
| O=c1c(-c2ccccc2)c1-c1ccccc1 | 11.2 µM (active) |
| Cc1ccc(C(=O)C(C)CN2CCCCC2)cc1 (centres undefined) | inactive |
| CN(C)CC/C=C1\c2ccccc2Sc2ccc(Cl)cc21 | inactive |
| CCN1CCC[C@H]1CNC(=O)c1c(OC)ccc(Br)c1OC | inactive |
| Cc1ccc(O)c2ncccc12 | inactive |

Test system: CP252
Test: as above
Settings: P. falciparum in erythrocytes, SYBR Green DNA, 72 h; series mostly up to 28.7 µM
In short: as §1

| Structure (SMILES) | Potency |
| --- | --- |
| CCCCCCCCCCCCCCCCOP(=O)([O-])OCC[N+](C)(C)C | inactive |
| O=C1OC(c2ccc(O)cc2)(c2ccc(O)cc2)c2ccccc21 | inactive |
| Oc1ccc(Cl)cc1Sc1cc(Cl)ccc1O | inactive |
| CN(C(=O)CN(CCO)CC(=O)N(C)C(C)(C)Cc1ccccc1)C(C)(C)Cc1ccccc1 | inactive |
| O=C(N/N=C/c1ccccc1O)c1ccncc1 | 8.91 µM (active) |
| c1ccc(OCc2ccc(CCCN3CCOCC3)cc2)cc1 | inactive |
| C=C(CC)C(=O)c1ccc(OCC(=O)O)c(Cl)c1Cl | 12.6 µM (active) |
| N[C@H](Cc1c[nH]c2ccccc12)C(=O)O | inactive |
| c1ccc(-c2ccc(C(c3ccccc3)n3ccnc3)cc2)cc1 (centres undefined) | 10 µM (active) |
| CN1CCN(CCCN2c3ccccc3Sc3ccc(S(=O)(=O)N(C)C)cc32)CC1 | inactive |
| CCN1CCCC1=O | inactive |
| Cc1cccc(C)c1NC(=O)CN1CCN(CCCC(c2ccc(F)cc2)c2ccc(F)cc2)CC1 | inactive |
| CCCCc1nc(Cl)c(CO)n1Cc1ccc(-c2ccccc2-c2nn[nH]n2)cc1 | 10 µM (active) |
| Cc1ccc(C(=O)C(C)CN2CCCCC2)cc1 (centres undefined) | inactive |
| CCN1CCC[C@H]1CNC(=O)c1c(OC)ccc(Br)c1OC | inactive |
| Cc1ccc(O)c2ncccc12 | inactive |
